In general, inhibition refers to the drop in the measured response relative to a control, in per cent.

We go through 64 compounds from PubChem BioAssay AID602289 (National Center for Advancing Translational Sciences (NCATS), 2012).

In all, about 2,400 compounds went through this assay and about 40 (2%) were called active. Inconclusive results (about 1%) are left out.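 The calls were made as follows: active = inhibition at or above 60%; inconclusive = inhibition from 0% up to below 60%; inactive = no inhibition observed.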 For the sample, actives were picked, then their nearest neighbours and some compounds at random.

This assay is described as follows: qHTS Assay for Small Molecule Inhibitors of Mitochondrial Division or Activators of Mitochondrial Fusion: Hit Validation in Malachite Green Assay.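 As to inhibition: plate controls were DMSO wells with GTPase for no effect and protein-free buffer wells for full effect.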 The conditions noted are these: purified GTPase, malachite green phosphate release, A650; active compounds read high. From the text:
The budding yeast S. cerevisiae is a powerful system to study mitochondrial fusion. Unlike other organisms, yeast cells without functional mitochondrial DNA (mtDNA) can be propagated and studied as long as they maintain a mitochondrial compartment and are provided with a fermentable carbon source. When mitochondrial fusion is blocked in yeast, mitochondrial tubules rapidly fragment and division continues unopposed. Under conditions where fusion is compromised in mammalian cells, nearly identical changes in mitochondrial structure have been observed. Thus, these findings indicate that steady state mitochondrial structure in cells is a characteristic and specific indicator of fusion activity. Mounting evidence has pointed to a connection between mitochondrial dynamics and apoptosis in mammalian cells. These studies indicate that in mammalian cells mitochondrial dynamics are more integrated into cellular processes than in yeast cells and have evolved not only to distribute the organelle but also to aid in the regulation of cellular homeostasis. Mitochondrial fusion proteins attenuate apoptosis by inhibiting the release of cytochrome c from mitochondria, in part by controlling cristae structures. Thus, small molecules that inhibit mitochondrial fusion may promote apoptosis and potentially act as novel chemotherapeutics and stimulation of apoptosis has become an attractive target of anti-cancer therapies. To identify inhibitors of mitochondrial division, we exploit the growth phenotypes of mitochondrial fusion-defective mutants. The temperature sensitive fusion alleles, such as fzo1-1 and mgm1-5, cause mitochondrial membranes to fragment in cells under non-permissive conditions and cells lose mtDNA, and are unable to grow in the presence of non-fermentable carbon source glycerol. Inhibiting mitochondrial division rescues growth. The hits were tested by the assay provider in a malachite green assay. NIH Chemical Genomics Center [NCGC] NIH Molecular Libraries Probe Production Centers Network [MLPCN] MLPCN Grant: MH081279 Assay Submitter (PI): Jodi M. Nunnari
Malachite Green Reagent Malachite Green carbinol base- Aldrich 229105 Ammonium molybdate - Sigma A7302 For 100 mL Malachite Green reagent in 1N HCl 16 mL conc. HCL + 32 mL H20 = 48 mL 4N HCl 34 mg malachite green base into 40 mL 1N HCl (10 mL 4N HCl + 30 mL H20) 1 g ammonium molybdate in 15 mL 4N HCl Mix Solutions together. Bring up to […] with H2O. Filter using a 0.2 um tissue culture filter unit (has plastic bottle attached) store at 4 masculine C. (Avoid Glassware/Plastics washed in detergent. Mix solutions in 50 mL conical vials.) For 20 uL reaction volume 1.0 uL Test Drug or DMSO: Added first to each well […]: 25 mM Hepes/Pipes pH 7.0 (H/P) 2.0 uL: 50 mM MgCl2 (final 5mM) 2.32 uL: 1 M NaCl (with contributing protein salt, Final = 150mM) 13.4 uL per reaction. Can be mixed in larger volume (Mini Master Mix) 1.6 uL: Protein 7.5 uM or Protein Freezing Buffer. (Final = 0.6uM) After Protein Added to mini Master Mix, 15ul Total Master Mix added to each well with drug. 4 uL: 500 uM GTP (Final = 100uM), Dilute with 25 mM H/P, store on ice. 20 uL Total Volume Make Master Mix: (Calculate desired reactions and add a few for multi-channel pipetting volume). Multiply the number of desired reactions by 13.4 uL for total Mini Master volume. Multiply the number of desired reactions by 1.6 uL for total Protein volume. Mix, and keep on ice until added to wells. Add 15 uL of Master Mix to each reaction well, incubate with drug for 10 min. For Positive (No Drug) controls add 15 uL Master Mix to wells with only 1 uL DMSO. Make PFB (Protein Freezing Buffer) (no Protein) Master Mix. Multiply the number of desired reactions by 13.4 uL for total Mini Master volume. Multiply the number of desired reactions by 1.6 uL for total PFB volume. Mix, and keep on ice until added to wells Add 10 uL of PFBMaster Mix to each Phosphate Standards well, and 15 uL to each negative control well with DMSO. […]
As for `N#C/C(=C\c1cn[nH]c1-c1ccc(Cl)cc1)C(=O)NCc1ccccc1`, the inhibition entry was “inactive”.

In the case of `COc1ccc(N=Nc2nc(-c3ccccc3)c(-c3ccccc3)[nH]2)cc1`, the inhibition entry was “inactive”.

Consider `CCOC(=O)c1c(C)[nH]c(C)c1C(=O)COC(=O)/C=C/c1ccc(Cl)cc1`, for which the inhibition entry is “inactive”.

Consider `CC1=C(C(=O)OCc2ccccc2)C(/C=C/c2ccccc2)NC(=S)N1` (centres undefined), for which the inhibition entry is “inactive”.

For the compound `NC(=O)c1cc(Cc2ccccc2)sc1NC(=O)c1ccco1`, the inhibition is 102% (active).

For `Cc1ccc(C)c(N2CCN(C(=O)CCCn3c(=O)c4cccn4c4cccnc43)CC2)c1`, the inhibition result is “inactive”.

For the compound `O=C1C=C(/C=C/C2C=CC=CC2)C[C@@H](c2ccc(Cl)cc2)C1` (some centres undefined), the inhibition result is “inactive”.

As for `CNC(=O)c1ccsc1NC(=O)c1ccccc1`, the inhibition entry is “inactive”.

Take `CCOc1ccc2nc(NC(=O)Nc3cccs3)sc2c1`: the inhibition entry is “inactive”.

As to `Cc1cc(C)nc(NC(=O)/C=C/c2ccccc2Cl)c1`, the inhibition result is “inactive”.

Consider `O=C(NCc1ccc2c(c1)OCO2)c1ccc(-c2ccc(Cl)cc2)o1`, for which the inhibition entry was “inactive”.

Regarding `O=C(Nc1cc(-c2ccccc2)cs1)c1ccco1`, the inhibition entry was “inactive”.

As for `Cc1ccc(C)c(N2CCN(C(=O)c3csc4ccccc34)CC2)c1`, the inhibition result is “inactive”.

Consider `COc1ccc(Nc2ncc(C(=O)N3CCN(Cc4ccccc4)CC3)c3ccccc23)cc1`, for which the inhibition entry was “inactive”.

As for `C/C(=N\NC(=O)COc1ccccc1-c1ccccc1)c1ccccn1`, the inhibition is 71.6% (active).

Take `O=c1c2cc(N3CCOCC3)ccc2[nH]c(=S)n1CCc1ccccc1`: the inhibition result is “inactive”.

As for `CCCCn1c(N2CCC(Cc3ccccc3)CC2)nc2c1c(=O)[nH]c(=O)n2C`, the inhibition result was “inactive”.

For the compound `CC(Oc1cccc(Cl)c1)C(=O)Nc1nc(-c2ccccn2)cs1` (centres undefined), the inhibition was 68.3% (active).

Consider `Cc1cccc(-c2nc(CS(=O)CC(=O)NC(C)CCc3ccccc3)c(C)o2)c1` (centres undefined), for which the inhibition entry is “inactive”.

On to `CC(=O)Nc1cccc(C(=O)/C=C/c2ccc(Br)cc2)c1`, for which the inhibition entry was “inactive”.

Consider `CCOC(=O)N=Nc1c(O)n(Cc2ccccc2)c2ccccc12`, for which the inhibition result is “inactive”.

On to `CCOc1ccc(CN(C(=O)c2cc3ccccc3oc2=O)C2CC2)cc1`, for which the inhibition entry is “inactive”.

On to `C/C(N)=C(/C#N)C(=O)COC(=O)C(c1ccccc1)c1ccccc1`, for which the inhibition result is “inactive”.

Regarding `Cc1cccn2c(=O)c(/C=C(\C#N)C(=O)NCc3ccco3)c(N3CCCCC3)nc12`, the inhibition result was “inactive”.

In the case of `O=C(Nc1ccc(Cl)cc1C(=O)Nc1ccccn1)c1ccco1`, the inhibition entry was “inactive”.

`Cn1c2ccccc2c2c(C(=O)N3CCN(c4ccccc4)CC3)cn(C3CCCC3)c(=O)c21`: the inhibition entry was “inactive”.

With `Cc1cc2c(cc1C)CSC(c1ccccc1O)SC2`, the inhibition entry was “inactive”.

With `CCCCc1c(C)nc2ccccc2c1SCCC#N`, the inhibition was 73.5% (active).

On to `CCN(CC)c1ccc(/C=N/NC(=O)c2ccc([N+](=O)[O-])cc2)cc1`, for which the inhibition result was “inactive”.

On to `CCC(C)N1C(=O)S/C(=C/c2ccc(N3CCOCC3)cc2C)C1=O` (centres undefined), for which the inhibition result is “inactive”.

As to `CCOC(=O)c1c(CN2CCN(c3ccccc3)CC2)oc2ccc(O)cc12`, the inhibition entry was “inactive”.

For `O=C(Nc1ccccc1N1CCCC1)c1ccc2ccccc2c1`, the inhibition entry is “inactive”.

With `O=C(Nc1cccc(-c2nc3ccccc3s2)c1)c1cccs1`, the inhibition entry is “inactive”.

Turning to `O=C(Oc1c(Cl)cc(Cl)c2cccnc12)c1ccco1`, the inhibition was 67.8% (active).

Turning to `O=C(NCc1ccc2c(c1)OCO2)c1ccc(CSCc2ccc(Cl)cc2)o1`, the inhibition result was “inactive”.

As for `CC(CNc1nc2ccccc2n2cnnc12)c1ccccc1` (centres undefined), the inhibition entry is “inactive”.

`Cc1ccccc1Nc1nc(N)nc(CSc2nc3ccccc3s2)n1`: the inhibition entry is “inactive”.

For `CCNC(=O)c1ccccc1CCc1ccccc1`, the inhibition result was “inactive”.

As to `CC(C)n1c(O)c(N=NC(=O)C2COc3ccccc3O2)c2ccccc21` (centres undefined), the inhibition entry is “inactive”.

For the compound `C[C@@]12C(=O)N(Cc3ccccc3)CC(=O)N1[C@H]1c3cc(Cl)ccc3OC[C@@H]1[C@@H]2c1ccccc1`, the inhibition entry was “inactive”.

Turning to `C=CCc1c(C)nc(-c2ccccc2)nc1Nc1ccc(O)cc1`, the inhibition entry was “inactive”.

On to `O=C(COc1cc2oc(=O)cc(-c3ccccc3)c2cc1Cl)NCc1ccccn1`, for which the inhibition entry is “inactive”.

For `Cc1ccc(-n2nnnc2SCC(=O)c2cc(C)n(-c3cc(C)on3)c2C)c(C)c1`, the inhibition entry is “inactive”.

For the compound `O=C(Nc1nnc(-c2ccccc2)o1)c1cc(-c2cccs2)nc2ccccc12`, the inhibition entry is “inactive”.

Turning to `COc1cccc(COc2ccc3c(C)cc(=O)oc3c2)c1`, the inhibition result was “inactive”.

With `c1ccc(-c2nnc3sc(-c4csc5c4CCCC5)nn23)cc1`, the inhibition was 99.9% (active).

Regarding `O=C(/C=C/c1ccccc1Cl)c1ccc[nH]1`, the inhibition result was “inactive”.

As to `CCOC(=O)c1cccc(-c2c(-c3ccccc3)ncc3cc(OC)c(OC)cc23)c1`, the inhibition entry is “inactive”.

Take `CCCc1nnc(NC(=O)CCC(=O)O)s1`: the inhibition result is “inactive”.

Regarding `COc1ccc(S(=O)(=O)N(C(=O)c2ccncc2)c2ccc3oc4c(c3c2)CCCC4)cc1`, the inhibition entry is “inactive”.

On to `O=C(O)c1ccccc1CSc1nc2ccccc2n1Cc1ccccc1C(=O)O`, for which the inhibition entry was “inactive”.

Turning to `COCc1nc2sc3c(c2c(=O)[nH]1)CCCC3`, the inhibition entry is “inactive”.

Regarding `CCC(C)c1ccc(N(CC(=O)NC(C)(C)C)C(=O)CNC(=O)c2cccs2)cc1` (centres undefined), the inhibition entry was “inactive”.

With `C=CCc1cc2c(oc(=O)c3ccccc32)c(C)c1O`, the inhibition result is “inactive”.

Regarding `CN(CCOc1ccccc1)CC(=O)Nc1ccc([N+](=O)[O-])cc1Cl`, the inhibition entry was “inactive”.

Consider `S=C(Nc1ccc(Oc2ccccc2)cc1)NC1CCCCC1`, for which the inhibition entry is “inactive”.

In the case of `O=C(/C=C/c1ccco1)c1ccc(NC(=O)C23CC4CC(CC(C4)C2)C3)cc1`, the inhibition was 80.4% (active).

For `Cc1ccc(N=C2NC(=O)/C(=C\c3ccsc3)S2)c(C)c1`, the inhibition entry was “inactive”.

For `CCCc1ccc(-c2csc(NC(=O)C3=COCCO3)n2)cc1`, the inhibition result is “inactive”.

`Cc1c(NC(=O)c2cccs2)cccc1-c1nc2ccccc2s1`: the inhibition is 85.9% (active).

Turning to `Cc1ccc(SCCNS(=O)(=O)c2ccc3c(c2)OCCO3)cc1`, the inhibition result is “inactive”.

As for `Oc1c(I)cc(Cl)c2cccnc12`, the inhibition was 66.8% (active).

As to `CCC1CCc2c(sc(NC(=O)c3ccoc3C)c2C(N)=O)C1` (centres undefined), the inhibition entry was “inactive”.

As for `CCC(CC)C(=O)Nc1cc(C(=O)OC)ccc1C(=O)OC`, the inhibition entry is “inactive”.
